This passage reports Percent Effect results from ChEMBL document CHEMBL3988442, “University of Dundee, Small-Polar-MMV Screening Library” (2021).

The test concerns the target AMP-activated protein kinase, AMPK (Homo sapiens) (UniProt P54646+O43741+P54619+Q9UGJ0+Q9Y478+Q13131+Q9UGI9). The test is described as follows: AMP-dependent Kinase enzyme assay. An in vitro enzyme assay that detects ADP turnover that is directly proportional to AMPK activity. This uses naive AMPK that is activated during the assay with MK-8722. In kind it is functional. Also on record: scale not given: direction of the effect not stated beside the values. Particulars: 30 µM.
For the compound `CCN(Cc1ccc2c(c1)OCO2)c1ncc(S(N)(=O)=O)s1`, the Percent Effect stood at 1.52%.

With `CC(C)C(NC(=O)NCc1cccnc1N(C)C)c1cccs1` (stereo not given), the Percent Effect was determined as 0.836%.

For the compound `COc1cccc(CN(C)Cc2c(C)noc2C)c1OC`, the Percent Effect was found to be 18.1%.

With `Cc1cc(CN2CCC(C3CCN(Cc4cccnc4)CC3)C2)[nH]n1` (stereo not given), the Percent Effect was -8.19%.

In the case of `O=C(Cc1ccc(Cl)s1)Nc1ccc2c(c1)C(=O)NC2=O`, the Percent Effect was 68.3%.

For the compound `CN1CCCC(c2nccnc2-c2cccc(C(F)(F)F)c2)C1` (stereo not given), the Percent Effect came out at 26.4%.

As to `CN(Cc1ccc(F)cc1F)Cc1cc2c(cc1Br)OCCO2`, the Percent Effect is -3.85%.

As for `Cc1noc(C)c1CC(=O)N[C@@H]1CC[C@@H](Oc2ccccc2)[C@@H]1O`, the Percent Effect worked out at 5.13%.

Consider `CCOC(=O)NC1CCCN(c2cncc(Br)c2)C1` (stereo not given), for which the Percent Effect was 15.7%.

`CC(=O)N1CCN(CCNC(=O)NC(C)Cn2ccnc2)CC1` (stereo not given): the Percent Effect is -2.62%.

For `CCCN1CCC(CC(=O)NCc2cc(O)ncn2)CC1`, the Percent Effect was -4.63%.

`COc1ncc(NCc2ccc(F)cc2)cc1C(N)=O`: the Percent Effect was found to be 5.39%.

On to `Cn1ccc(C(=O)N2CCCC2c2cc[nH]n2)n1` (stereo not given), for which the Percent Effect was 4.63%.

As to `CCc1nnc(NC(=O)NCCN(C)C(=O)OC(C)(C)C)s1`, the Percent Effect is -3.38%.

As to `CC(C)c1nnc2n1CCN(Cc1cc(Cl)c3c(c1)OCCO3)C2`, the Percent Effect turned out to be 11.8%.

With `CC(O)C(=O)N1CCC(c2[nH]ncc2-c2ccccc2)CC1` (stereo not given), the Percent Effect is -11.2%.

With `CC1CCC(O)(CSc2nnnn2C)CC1` (stereo not given), the Percent Effect was 3.45%.

For the compound `O=C(O)[C@@H]1CN(CCOCCO)C[C@H]1c1ccccc1`, the Percent Effect is 1.29%.

On to `Cn1c(N2CC[C@H](O)C2)nc2cc(C(N)=O)ccc21`, for which the Percent Effect turned out to be 21.4%.

Consider `CC(NCc1ccnc(OC2CCC2)c1)c1cnn(C)c1` (stereo not given), for which the Percent Effect came out at 6.18%.

As to `CN1C(=O)[C@H]2CC[C@@H]1CN(C(=O)Nc1ccccc1C(F)(F)F)C2`, the Percent Effect was -0.892%.

With `O=C(CNC(=O)c1ccccc1F)NCc1ccccn1`, the Percent Effect was 0.147%.

On to `O=c1ccc(S(=O)(=O)N2CCCC2)cn1CC1CCCCO1` (stereo not given), for which the Percent Effect is 6.91%.

With `COc1ccsc1C(=O)NC1CCN(c2ccc(C#N)cc2)CC1`, the Percent Effect was 13.5%.

Take `CCc1nc(N)nc(NCCC(=O)N2CCCC2)c1C`: the Percent Effect was determined as 4.47%.

As to `CCCn1ccnc1-c1cccc(NC(=O)[C@H]2CCC(=O)N2)c1`, the Percent Effect was 11.3%.

Take `O=C(NCCCn1ccnc1)C1COCC(=O)N1Cc1ccccc1` (stereo not given): the Percent Effect was found to be 3.38%.

Turning to `CN(C)c1ccc(C(=O)Nc2cnn(Cc3ccccn3)c2)cc1`, the Percent Effect was -1.9%.

Consider `Cc1ccc(C(=O)NC2CCCN(S(C)(=O)=O)C2)c(=O)[nH]1` (stereo not given), for which the Percent Effect was -0.668%.

Regarding `Cc1ccc(C)c(CC(=O)NC2CCC(N3C(=O)CCC3=O)CC2)c1` (stereo not given), the Percent Effect was -3.29%.

Take `Cc1nc2c(c(N[C@H](C(N)=O)C(C)C)n1)Cc1ccccc1OC2`: the Percent Effect is -25.7%.

As to `NC(=O)C1CCN(c2ncccc2C(=O)N2CCc3ccccc32)C1` (stereo not given), the Percent Effect worked out at 2.58%.

Regarding `Cc1c(NC(=O)N(C)CCO)cccc1OC1CCCC1`, the Percent Effect is -3.01%.

`O=C(NCc1ccc(Br)c(F)c1)Nc1cn[nH]c1`: the Percent Effect is -0.537%.

Consider `COc1ccc(C)nc1NC(=O)CCc1c(C)nn(C)c1C`, for which the Percent Effect is -7.06%.

Consider `Cc1ccc(C(=O)NCCC2CCN(C)CC2)cc1N(C)S(C)(=O)=O`, for which the Percent Effect is -4.15%.

As to `COCC1(C(=O)N[C@H]2CN(c3ccnc(C)c3)C[C@@H]2C2CC2)CCC1`, the Percent Effect is -1.57%.

With `COc1ccc(CCCN(C)C(=O)c2cc(Cl)c[nH]2)cc1OC`, the Percent Effect stood at 7.77%.

With `COc1ccc(CC2(CO)CCN(c3cc(N)ncn3)CC2)cc1`, the Percent Effect turned out to be 8.25%.

For the compound `Cc1c(C(=O)N(C)C)cccc1N(C)S(C)(=O)=O`, the Percent Effect is 11.2%.
